In the library only some 3.8% were active in any assay of this set; here they are far more common.
GDH-TPI inh: GDH-TPI coupling enzyme inhibitors, primary screen, artefact control for M. tuberculosis FBA inhibitor project, biochemical, absorbance, full deck | inhibition, % at 4.8 µM | actives 1.2% (n = 360,000) | GDH-TPI coupled enzyme counterscreen, NADH absorbance; in the data active means inhibition above about 30%
PrP UTR inh: inhibition of PrP 5' UTR reporter expression; inhibition, % (test concentration not listed); cell-based PrP 5' UTR mRNA reporter, plate reader; actives 0.35% (n = 340,000); AID 488862, 2010; in the data active means inhibition above about 52%
PrPC surface inh: inhibitors of human cell surface prion protein PrPC, primary screen, cell-based, TR-FRET | TR-FRET read-out | inhibition, % at 13.8 µM | actives 0.43% (n = 370,000); in the data active means inhibition above about 24%
Y pestis TopoI: Yersinia pestis topoisomerase I inhibitors, primary screen, biochemical, cleavage product accumulation, plate reader, single point; activity, % at 10 µM; DNA topoisomerase I (Yersinia pestis CO92); actives 0.064% (n = 360,000); AID 504884, 2011; Y. pestis Topo-I cleavage product accumulation; in the data active means activity above about 50%, passing the limit was not always enough
Mtb hypoxia rep: PubChem AID 1159583; M. tuberculosis hypoxia-regulated fluorescent reporter, fluorescence; fluorescence inhibition, % (test concentration not listed); actives 0.1% (n = 300,000); in the data active means fluorescence inhibition mostly above about 23%, no sharp cut-off; inactive means mostly below about 17%
Mtb FBA inh: Mtb FBA enzyme inhibitors, primary screen, biochemical, fluorescence, strain H37Rv. actives 2.3% (n = 360,000). AID 588726, 2011. inhibition, % at 1 µM. Fructose-bisphosphate aldolase (Mycobacterium tuberculosis (strain ATCC 25618 / H37Rv)), …. purified M. tuberculosis FBA, fluorescence read-out; in the data active means inhibition above about 27%
Target sequence (P9WQA3 whole entry, looked up): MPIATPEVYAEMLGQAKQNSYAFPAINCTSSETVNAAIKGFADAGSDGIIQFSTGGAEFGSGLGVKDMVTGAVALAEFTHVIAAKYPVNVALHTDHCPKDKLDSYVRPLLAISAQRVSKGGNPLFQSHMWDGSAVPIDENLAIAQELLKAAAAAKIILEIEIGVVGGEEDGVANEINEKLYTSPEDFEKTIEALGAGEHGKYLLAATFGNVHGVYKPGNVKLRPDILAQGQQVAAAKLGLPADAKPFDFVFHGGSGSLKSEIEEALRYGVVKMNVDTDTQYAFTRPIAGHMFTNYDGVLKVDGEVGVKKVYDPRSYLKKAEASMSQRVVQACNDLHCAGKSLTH
Large screens that a line does not name were inactive.

CCOc1ccc(N(CC(=O)Nc2cccc(C)c2C)S(=O)(=O)c2c(C)[nH]c(=O)[nH]c2=O)cc1	none
COc1ccc(C2CC(=O)C=C(c3ccc(NC(C)=O)cc3)C2)cc1OC (stereo unspecified)	none (no result: GDH-TPI inh, PrP UTR inh, PrPC surface inh, Y pestis TopoI, Mtb FBA inh)
Cc1cccc(C(=O)N/N=C/c2ccc3c(c2)OCO3)n1	GDH-TPI inh 33 (no result: Mtb hypoxia rep)
CCNC(=O)Nc1ccc2c(c1)c(=O)n(C)n2Cc1ccc(Cl)cc1	Mtb FBA inh active (no result: PrP UTR inh, Mtb hypoxia rep)
O=C1CCCC=CCC(CC(=O)N(CCO)Cc2ccccc2)C(=O)NC(c2ccccc2)CO1 (stereo unspecified)	none (no result: GDH-TPI inh, PrP UTR inh, PrPC surface inh, Y pestis TopoI, Mtb FBA inh)
CCn1cc(/C=C(\NC(=O)c2ccccc2)C(=O)NCCCN2CCOCC2)c2ccccc21	GDH-TPI inh 39.7
O=C(O)c1cc(O)c2c(c1)[C@@H]([C@H]1c3cc(C(=O)O)cc(O)c3C(=O)c3c(O[C@@H]4O[C@H](CO)[C@@H](O)[C@H](O)[C@H]4O)cccc31)c1cccc(OC3O[C@H](CO)[C@@H](O)[C@H](O)[C@H]3O)c1C2=O (stereo partly specified)	PrPC surface inh 62 (no result: Mtb hypoxia rep)
CCOc1ncccc1C(=O)N1CCN(c2cc(Cl)ccc2C)CC1	none
O=C(CNc1ccc(F)cc1)NN=CC1CC=CCC1 (stereo unspecified)	none (no result: GDH-TPI inh, PrP UTR inh, PrPC surface inh, Y pestis TopoI, Mtb FBA inh)
CC(=O)Nc1ccc(S(=O)(=O)N=S(C)C)cc1	none (no result: Mtb hypoxia rep)
COc1ccc(C=NNC(=O)c2ccc(Cn3cc(Br)c([N+](=O)[O-])n3)o2)c(OC)c1C	none (no result: GDH-TPI inh, PrP UTR inh, PrPC surface inh, Y pestis TopoI, Mtb FBA inh)
CN(CC(=O)Nc1ccccc1Br)C(=O)c1ccccc1Sc1ccccc1C#N	Mtb hypoxia rep 25.2
COc1ccc(C2CC(c3ccccc3)=NN2C(=O)COC(=O)c2cccc(S(=O)(=O)N3CCOCC3)c2)cc1 (stereo unspecified)	Y pestis TopoI 60.4
CC(C)(C)c1ccc(/C=N/Nc2ccc(C(=O)O)cc2)cc1	GDH-TPI inh 42 (no result: Mtb hypoxia rep)
CC(=O)c1cccc(Nc2cc(C)nc3ccccc23)c1	GDH-TPI inh 32
Nc1cccc(-c2nc3ccccc3[nH]2)c1	Mtb FBA inh 136
O=C(O)c1ccc(/C=C(\c2nc3ccccc3[nH]2)c2nc3ccccc3s2)cc1	GDH-TPI inh 65
Clc1ccc(Br)c(-c2nc3ccccc3[nH]2)c1	none (no result: PrP UTR inh, Mtb hypoxia rep)
COc1ccc(NC(=S)NN=Cc2cccn2Cc2ccc(F)cc2Cl)cc1	none (no result: GDH-TPI inh, PrP UTR inh, PrPC surface inh, Y pestis TopoI, Mtb FBA inh)
COc1cc2ccc(=O)oc2c(O)c1O	none (no result: Mtb hypoxia rep)
O=C(Nc1ccncc1)C1COc2ccccc2O1 (stereo unspecified)	none (no result: Mtb hypoxia rep)
O=C(O)c1cc(-c2cc(C(=O)O)c3ccccc3n2)ccc1O	GDH-TPI inh 33.5
[O-][N+]1=C2CCCC(=NO)C2=NC12CCCCC2	none (no result: GDH-TPI inh, PrP UTR inh, PrPC surface inh, Y pestis TopoI, Mtb FBA inh)
O=C(/C=C/c1ccc(Cl)cc1Cl)c1nc2ccccc2[nH]1	none
O=C(O)c1cccc(Nc2c3ccccc3nc3ccccc23)c1	Mtb FBA inh 124
COc1ccc(C=NN2CCN(C3c4ccccc4-c4ccccc43)CC2)cc1O	none (no result: GDH-TPI inh, PrP UTR inh, PrPC surface inh, Y pestis TopoI, Mtb FBA inh)
CC1Oc2ccccc2C=C1/C=N/Nc1ccc(C(=O)O)cc1 (stereo unspecified)	GDH-TPI inh 34 (no result: Mtb hypoxia rep)
Cc1ccn2c(C(=O)N/N=C\c3ccc4c(c3)OCO4)c(C)nc2c1	GDH-TPI inh 46 (no result: Mtb hypoxia rep)
CC[C@@]12C(=O)N(c3cccc(Cl)c3)C(=O)N1C(c1cccc(C)c1)C1C(=O)N(Cc3ccccc3)C(=O)C12 (stereo partly specified)	none (no result: GDH-TPI inh, PrP UTR inh, PrPC surface inh, Y pestis TopoI, Mtb FBA inh)
Cc1[nH]ncc1-c1nc2ccccc2[nH]1	none
COc1ccc(/C=N/NC(=O)c2ccc3nc[nH]c3c2)c(OC)c1	GDH-TPI inh 34.8 (no result: Mtb hypoxia rep)
COC(=O)CN1C(=O)C2C(C=Cc3ccccc3)N3C(=O)CN(CCO)C(=O)[C@@]3(Cc3ccccc3)C2C1=O (stereo partly specified)	none (no result: GDH-TPI inh, PrP UTR inh, PrPC surface inh, Y pestis TopoI, Mtb FBA inh)
CCN(CC)c1ccc(C=NNC(=O)c2c(-c3ccccc3)noc2C)cc1	none (no result: GDH-TPI inh, PrP UTR inh, PrPC surface inh, Y pestis TopoI, Mtb FBA inh)
O=C(COc1ccc([N+](=O)[O-])cc1)Nc1nnc(-c2cccnc2)s1	GDH-TPI inh 35
Cc1nn(C2CCS(=O)(=O)C2)c(Cl)c1C=CC(=O)OCC(=O)Nc1ccccc1OC(F)F (stereo unspecified)	none (no result: GDH-TPI inh, PrP UTR inh, PrPC surface inh, Y pestis TopoI, Mtb FBA inh)
Oc1ccc(C=NNC(=S)NCCN2CCOCC2)c(O)c1	none (no result: GDH-TPI inh, PrP UTR inh, PrPC surface inh, Y pestis TopoI, Mtb FBA inh)
